Source: PubChem BioAssay (NCI)
This is part of a sample that, as a whole, favours compounds with a hit. Of some 83,000 tested, about 20% had one in any assay.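 Negative percent growth values reflect cell death: -40 means 40% of the cells present at the start died, and -100 means all died.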 Calls of active or inactive are those of the source. The calls were made as follows: active = growth percent below 10; inactive = the rest.

Legend:
Experiment in all cases: NCI-60 one-dose screen, 48 h (100 = growth as untreated, 0 = no growth, -100 = all killed)
Conditions in all cases: 10 µM unless noted
[1] = test system: NCI-H23 lung
[2] = test system: NCI-H226 lung
[3] = test system: NCI-H322M lung
[4] = test system: HOP-62 NSCLC
[5] = test system: NCI-H460 lung
[6] = test system: HOP-92 NSCLC
[7] = test system: NCI-H522 lung
[8] = test system: A549/ATCC NSCLC
[9] = test system: 786-0 renal
[10] = test system: COLO 205 colon
[11] = test system: DU-145 prostate
[12] = test system: K-562 leukemia
[13] = test system: MALME-3M melanoma
[14] = test system: MDA-MB-231 breast
[15] = test system: RXF 393 renal
[16] = test system: SF-268 CNS
[17] = test system: SF-295 CNS
[18] = test system: SF-539 CNS
[19] = test system: UACC-257 melanoma
[20] = test system: M14 melanoma

Measured: growth

c1ccc(Cn2cc3c(c2)-c2nc(Nc4ccccc4)ncc2CC3)cc1
inactive: [1] 71.7% [100 µM] | [2] 87.1% [100 µM] | [3] 78.2% [100 µM] | [4] 85.8% [100 µM] | [5] 82.7% [100 µM] | [6] 50.4% [100 µM] | [7] 80% [100 µM] | [8] 81.9% [100 µM] | [9] 97.3% [100 µM] | [10] 106% [100 µM] | [11] 83.2% [100 µM] | [12] 108% [100 µM] | [13] 83.5% [100 µM] | [14] 65.2% [100 µM] | [15] 48.6% [100 µM] | [16] 76.9% [100 µM] | [17] 57.6% [100 µM] | [18] 64.3% [100 µM] | [19] 98.2% [100 µM] | [20] 92.9% [100 µM]

Cc1ccc(C2=Nc3c(N)nc(N)nc3NC(c3cccc(Nc4ccnc5cc(C(F)(F)F)ccc45)c3)C2)cc1 (stereo not given)
active: [10] 7.09% | [12] 8.46%
inactive: [1] 39.4% | [2] 80.7% | [3] 54.8% | [4] 34.1% | [5] 11.7% | [6] 28.3% | [7] 11.9% | [8] 30.1% | [9] 20.9% | [11] 46.6% | [13] 39.1% | [14] 34.8% | [15] 23.6% | [16] 29.7% | [17] 15.8% | [18] 40.3% | [19] 62.3% | [20] 11.1%

O=C(/C=C/c1cccc([N+](=O)[O-])c1)c1ccc(Nc2nc(Nc3ccc(F)cc3)nc(Nc3ccc(Cl)cc3)n2)cc1
active: [15] 3.04%
inactive: [1] 81.4% | [2] 87.2% | [3] 87.6% | [4] 151% | [5] 91.9% | [6] 50.9% | [7] 82.8% | [8] 83% | [9] 99.4% | [10] 91.2% | [11] 106% | [12] 70% | [13] 105% | [14] 92.2% | [16] 93.8% | [17] 84.8% | [18] 106% | [19] 100% | [20] 92.5%

CCN1CCN(c2cc(C(=O)Nc3cccc(Nc4ccc5c(OC)cccc5n4)c3)cc(C(F)(F)F)c2)CC1
inactive: [1] 44.5% | [2] 45.1% | [3] 26.2% | [8] 21.1% | [11] 23.3% | [15] 17.3% | [16] 32.8% | [17] 14% | [18] 19.5%
active: [4] 5.17% | [5] -48.7% | [6] -3.85% | [7] -45.2% | [9] -70.1% | [10] -77.1% | [12] -29.8% | [13] -59.6% | [14] 9.58% | [19] -40.3% | [20] -41.9%

CCN(CC)CCCC(Nc1c2ccc(Cl)cc2nc2ccc(OC)cc12)c1ccncc1 (stereo not given)
inactive: [1] 80.7% | [2] 94.5% | [3] 65.4% | [4] 83.4% | [5] 66% | [6] 65.7% | [7] 83.3% | [8] 74.4% | [9] 62.7% | [10] 69.8% | [11] 70.6% | [12] 32.6% | [13] 76.7% | [14] 59.3% | [15] 65.4% | [16] 77.8% | [17] 89.9% | [18] 62.9% | [19] 114% | [20] 113%

O=C1OCC2=C1C(c1cccc(F)c1)c1cc3c(cc1N2CCO)CCC3 (stereo not given)
inactive: [1] 24.7% | [2] 39.6% | [3] 40.9% | [4] 26.2% | [6] 58.5% | [7] 11.6% | [8] 17.3% | [9] 32.3% | [13] 50.9% | [14] 26.9% | [15] 32.3% | [16] 23.3% | [19] 90.1%
active: [5] 6.75% | [10] -25.6% | [11] 2.44% | [12] 9.4% | [17] -6.45% | [18] -28.9% | [20] 7.72%

NC(=O)[C@@H]1Cc2ccccc2CN1C(=O)c1ccc2c(c1)Cc1ccccc1-2
inactive: [1] 89.4% | [2] 83.2% | [3] 103% | [4] 108% | [5] 91.5% | [6] 92.9% | [7] 66.9% | [8] 64.9% | [9] 97.8% | [10] 105% | [11] 86% | [12] 58.9% | [13] 87.3% | [14] 98.4% | [15] 91.9% | [16] 87.3% | [17] 79.8% | [18] 97.6% | [19] 94.9% | [20] 87.4%

COC(=O)c1sc(-c2ccc(C)cc2)cc1O
inactive: [1] 99.1% | [2] 109% | [3] 94.2% | [4] 109% | [5] 101% | [6] 105% | [7] 105% | [8] 103% | [9] 96.7% | [10] 107% | [11] 101% | [12] 84.3% | [13] 97.9% | [14] 99.6% | [15] 109% | [16] 96.2% | [17] 112% | [18] 114% | [19] 115% | [20] 101%

O=C(OCC(O)C(=O)NC12CC3CC(CC(C3)C1)C2)c1cccc(Br)c1 (stereo not given)
inactive: [1] 103% | [2] 97.5% | [3] 102% | [4] 96.9% | [5] 108% | [6] 90.1% | [7] 91.9% | [8] 91.9% | [9] 102% | [10] 105% | [11] 105% | [12] 89.4% | [13] 101% | [14] 92% | [15] 110% | [16] 103% | [17] 96.9% | [18] 96.2% | [19] 91.1% | [20] 95.5%

CCCCCCCCNc1ncnc2c1ncn2Cc1nnc2c3ccccc3c(Cl)nn12
inactive: [1] 59.6% | [2] 39.9% | [3] 77.8% | [4] 54.3% | [5] 53.3% | [7] 52.9% | [8] 73.1% | [9] 47.7% | [10] 65.5% | [11] 49% | [12] 14.8% | [13] 69.9% | [14] 55.4% | [15] 36.1% | [16] 35.5% | [17] 61.8% | [18] 49.9% | [19] 46.9% | [20] 34.5%
active: [6] 3.23%

CN(C)c1ccc(/C=N/NC(=O)CSc2nc3sc4c(c3c(=O)n2-c2ccccc2)CCCCC4)cc1
inactive: [1] 29.7% | [2] 96.5% | [3] 44.9% | [4] 21.5% | [6] 50.3% | [7] 21.2% | [9] 45% | [10] 33.8% | [11] 14.9% | [12] 63.8% | [13] 35.5% | [14] 43.8% | [16] 57.3% | [17] 19.1% | [18] 34.6% | [19] 64.8% | [20] 46.6%
active: [5] 1.49% | [8] 6.63% | [15] -6.22%

O=C1c2cccnc2C(=O)c2c1c(C(=O)OCCCN1CCOCC1)c1ccccn21
inactive: [14] 14.1%
active: [1] -32.1% | [2] -6.42% | [3] -51.5% | [4] -25.6% | [5] -60% | [6] -20.6% | [7] -75.1% | [8] -25% | [9] -18.4% | [10] -75.8% | [11] -84.2% | [12] -20.2% | [13] -53.9% | [15] 3.94% | [16] 5.83% | [17] -4.43% | [18] -43.2% | [19] -85.6% | [20] -81.2%

COc1ccc(Nc2nccc(Nc3ccc4[nH]ncc4c3)n2)cc1
inactive: [1] 40.3% | [2] 28.1% | [3] 63.2% | [4] 49% | [5] 24.9% | [7] 19.1% | [8] 24% | [9] 43.5% | [10] 26.4% | [11] 32% | [13] 76.1% | [14] 48.6% | [15] 31.8% | [16] 47% | [17] 47.7% | [18] 68.8% | [19] 46.2% | [20] 33%
active: [6] -1.08% | [12] 4.96%

CNC(=O)c1cc(Oc2cccc3nc(NC(=O)Nc4ccc(F)cc4F)ccc23)ccn1
active: [4] 0.65% | [8] 8.57% | [9] -48.7% | [13] -21.2% | [15] 1.54% | [18] -18.9%
inactive: [1] 42.7% | [2] 49.7% | [3] 33% | [5] 13.7% | [6] 41.4% | [7] 46% | [10] 37.9% | [11] 30% | [12] 42% | [14] 60.1% | [16] 48.1% | [17] 55.6% | [19] 56.3% | [20] 19.3%

C#C[C@]1(O)CC[C@H]2[C@@H]3CC=C4c5sc(-c6ccccc6)nc5CC[C@]4(C)[C@H]3CC[C@@]21C
inactive: [1] 84.1% | [2] 99.6% | [3] 86.7% | [4] 99.5% | [5] 75.5% | [6] 77% | [7] 77.9% | [8] 101% | [9] 42.9% | [10] 116% | [11] 96.1% | [12] 17.6% | [13] 97.5% | [14] 89% | [15] 32.3% | [16] 83.4% | [17] 41.4% | [18] 31.6% | [19] 84.6% | [20] 78.9%
